TDP1 inh: blocks human tyrosyl-DNA phosphodiesterase 1. Q9NUW8. recombinant TDP1, AlphaScreen DNA substrate cleavage. Potency, µM (series often up to 130 µM), for the others: at the highest dose activity change, negative = inhibition, hits mostly inhibitors. 350,000 compounds, 0.28% hits. AID 485290; note: nearly all actives have a fitted effect of over 40% in size
Target sequence (Q9NUW8 whole entry, looked up): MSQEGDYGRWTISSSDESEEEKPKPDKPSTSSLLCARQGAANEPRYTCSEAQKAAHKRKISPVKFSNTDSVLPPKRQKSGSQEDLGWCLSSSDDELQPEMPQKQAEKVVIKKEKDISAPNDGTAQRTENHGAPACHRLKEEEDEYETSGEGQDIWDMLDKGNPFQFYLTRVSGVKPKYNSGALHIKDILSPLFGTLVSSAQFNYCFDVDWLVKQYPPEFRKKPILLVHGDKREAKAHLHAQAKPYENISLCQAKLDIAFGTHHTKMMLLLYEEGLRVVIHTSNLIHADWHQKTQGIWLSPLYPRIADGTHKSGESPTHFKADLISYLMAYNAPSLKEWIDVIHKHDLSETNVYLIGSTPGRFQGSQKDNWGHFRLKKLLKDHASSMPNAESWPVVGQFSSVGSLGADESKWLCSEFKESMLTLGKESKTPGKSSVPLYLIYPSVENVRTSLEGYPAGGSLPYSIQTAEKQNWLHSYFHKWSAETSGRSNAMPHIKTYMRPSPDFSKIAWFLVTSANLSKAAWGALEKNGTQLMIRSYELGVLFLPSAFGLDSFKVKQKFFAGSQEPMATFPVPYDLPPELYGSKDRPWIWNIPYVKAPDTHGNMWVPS
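Tdp1 1 nM final; 15 min RT w/ cpd; substrate 15 nM, 5 min; beads 10 ug/ml, 10 min; AlphaScreen read. Neg ctrl: no enzyme.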
DT40 TDP1 no CPT: qHTS for Inhibitors of human tyrosyl-DNA phosphodiesterase 1 (TDP1): qHTS in cells in absence of CPT; DT40 Tdp1-/- hTDP1 cells, no CPT, ATP luminescence, 48 h; Potency, µM (top dose mostly 46.2 µM), without a hit: top-dose activity change, negative = growth inhibition, actives largely listed as inhibitors; 420,000 compounds, 15% hits; AID 686978, 2013; note: nearly all actives have a fitted effect of over 55% in size
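Compound effects on proliferation are scored in DT40 Tdp1-/-;hTDP1 cells in the absence of CPT. ATP levels (CellTiter-Glo luminescence) are recorded after a ≥48 hr, 37 °C incubation.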
GCN5L2 inh: GCN5L2 (KAT2A) acetyltransferase inhibition. Q92830. GCN5L2 HAT assay, ThioGlo1 CoA-SH fluorescence. Potency, µM (titrated, usually from 58.9 µM), inactives show top-dose activity change, negative = inhibition, usual class: inhibitors. 390,000 compounds, 0.21% hits. AID 504327
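ThioGlo1-coupled HAT assay: 20nM GCN5L2, 70uM acetyl-CoA, 75uM H3(1-25) peptide, pH 7.5. Fluorescence read at 340/540nm at start and after 20 min at room temperature.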
VDR inhibitor: inhibitors of human vitamin D receptor. P11473. VDR-SRC2-3 peptide fluorescence polarization, 2 h. Potency, µM, inactives show max response, negative = inhibition, hits mostly inhibitors. 400,000 compounds, 0.93% hits. AID 504847
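Two reagent solutions held at 4 deg C in the dark were dispensed, compounds pinned at 23 nl, and the mixture incubated 2 h at room temperature. Read-out: fluorescence polarization of VDR–SRC2-3 peptide binding.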
PLK1 PBD inh: PLK1 (human) polo-box domain binding inhibition. 360,000 compounds, 2.8% hits. Plk1 PBD binding of FITC phosphopeptide, fluorescence polarization. AID 720504. Potency, µM, inactives show max response, negative = inhibition, usual class: inhibitors; note: series mostly up to about 57 µM; nearly all actives have a fitted effect of over 65% in size
DT40 TDP1 CPT: DT40-hTDP1 cell growth loss with CPT; 420,000 compounds, 12% hits; Potency, µM (series often up to 46.2 µM), for the others: at the highest dose activity change, negative = growth inhibition, usual class: inhibitors; chicken DT40 Tdp1-/-;hTDP1 cells + 20 nM CPT, ATP luminescence, 48 h; AID 686979; note: nearly all actives have a fitted effect of over 55% in size
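Chicken DT40 Tdp1-/- cells complemented with human TDP1, 400 cells/well, exposed to compounds plus 20 nM camptothecin for at least 48 h at 37 C; viability read as ATP content by CellTiter-Glo luminescence.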
Active calls of the source: *; ? = inconclusive; · = not tested or not shown; ! = not confirmed by another sample; [ ] = remark or other dose. Sampled rows, rich in hits. Any-hit rate of the full collection: about 18%. Calls come from the whole dose curve; as a rule, active = well fitted curve in the direction sought with a large enough effect; inconclusive = small, poorly fitted or top-dose-only effect, or another doubt; inactive = no such curve, though single readings can be large; an effect the other way counts as inactive or inconclusive. % is set by controls: 0 for no effect and ±100 for the full control effect; potency is the fitted concentration of half-maximal effect.

SMILES	TDP1 inh	DT40 TDP1 no CPT	GCN5L2 inh	VDR inhibitor	PLK1 PBD inh	DT40 TDP1 CPT
COc1cccc(C(=O)NCc2nc(-c3cccc(NC(=O)c4ccoc4C)c3)oc2C)c1	·	?	·	·	·	11%[9.04 µM]
CC=CC(C)=CC(C)C(=O)CC(O)CC1CC(=O)NC(=O)C1 (stereo not given)	·	5.8µM*	·	·	0%	8.2µM*
CC(=O)Oc1ccc(/C=C/c2cc(OC(C)=O)cc(OC(C)=O)c2)cc1	3%	12µM*	-7%	5%	·	?
COc1ccc(C2c3c(nc(C)[nH]c3=O)Oc3c2c(=O)oc2ccccc32)cc1 (stereo not given)	·	-4%	2%	-16%	-1%	-3%
CC1=CC(c2ccccc2)NC(=S)N1 (stereo not given)	0%	-2%	-10%	79µM*	?	-13%
C=CCn1cc(C=C2C(=O)NC(=O)NC2=O)c2ccccc21	·	-25%	2%	7%	8%	-28%
COC(=O)NC/C=C\c1nc(CC/C=C\C(=O)O[C@H]2C[C@H]3CC(=O)O[C@@H](/C=C\CC(C)C)C[C@@H]4CC[C@H](C)[C@H](C[C@@H](OC)C[C@H](C2)O3)O4)co1	9%[21 µM]	·	·	·	·	·
COc1ccc(S(=O)(=O)Nc2cc([N+](=O)[O-])ccc2OC)cc1	-3%	21µM*	3%	-7%	-1%	?
COc1cccc(-n2c(/C=C\c3ccc(Cl)cc3)nc3ccccc3c2=O)c1	3%[2.28 µM]	18µM*	-8%	?	·	?
CCCCn1c(=O)c(C(=O)Nc2ccccc2S(N)(=O)=O)c(O)c2ccccc21	1%	?	-5%	-5%	-4%	?
CC1(C)N2CC3([N+](=O)[O-])CN1CC([N+](=O)[O-])(C2)C3	4%	-2%	-3%	-6%	-4%	16%
NC1=N[C@H](O)[C@H]2C3O[C@]4(O)O[C@H](C(O)[C@@]2(N1)[C@@H]4O)C3(O)CO (stereo not given in full)	17%	·	-2%	-6%	·	·
Cc1ccccc1Nc1c(-c2ccc(Br)cc2O)nc2sccn12	5%	?	-10%	1%	·	?
COc1ccc(CNC(=O)Cn2c(SCC(=O)Nc3ccc(C)c(C)c3)nc3ccccc32)cc1	4%	4.6µM*	-7%	0%	·	?
COc1ccc2[nH]c(C)c(CCNCc3cn(C)c4ccccc34)c2c1	10%	9.2µM*	-2%	4%	4%	12µM*
O=C1NC(=O)C(CCc2ccncc2)(Cc2cccc(Cl)c2Cl)C(=O)N1c1ccc(Br)cc1 (stereo not given)	3%	5.8µM*	-6%	-13%	-16%	4.6µM*
OCC1CN1C1CCCCC1 (stereo not given)	·	?	·	-11%	-4%	?
O=C(Cn1c(=O)n(CC2CCC(C(=O)NCCc3ccccc3)CC2)c(=O)c2ccccc21)Nc1cccc(F)c1 (stereo not given)	2%[12.3 µM]	?	-4%	-17%	·	?
CCOc1ccc(S(=O)(=O)N(C)c2ccc(OCC(=O)N3c4ccc(C)cc4C4CN(C)CCC43)cc2)cc1 (stereo not given)	3%	?	-5%	1%	-5%	?
Cc1ccc(S(=O)(=O)N(C)C[C@H]2Oc3ncc(Br)cc3C(=O)N([C@H](C)CO)C[C@@H]2C)cc1	·	23µM*	·	·	-20%	-30%
CCOc1ccc2nc(NC(=O)c3cccn(Cc4ccc(Cl)cc4)c3=O)sc2c1	4%	0%	4%	-6%	·	0%
CCOc1cc(-c2ccc(N)c(OCC)c2)ccc1N	-1%	?	-4%	-30%	3.4µM*	12µM*
Oc1cc(Cl)cc(Cl)c1Cl	1%	-3%	-7%	-10%	-6%	?
CCCCCn1c(=O)c(C(=O)Nc2ccccc2C)c(O)c2ccccc21	·	2%	?	-8%	-6%	21%
O=C1NC(=O)N(c2ccccc2)C(=O)/C1=C/c1ccc2c(c1)Cc1ccccc1-2	-10%	·	-17%	·	·	·
SMILES	TDP1 inh	DT40 TDP1 no CPT	GCN5L2 inh	VDR inhibitor	PLK1 PBD inh	DT40 TDP1 CPT
Cc1cc(Cl)ccc1O	5%	·	·	·	·	·
c1ccc(-c2ccccc2)cc1	14%	·	·	·	·	·
O=C(O)CC1OCC=C2CN3CCC45c6ccccc6NC4C1C2CC35 (stereo not given)	·	2%	2%	0%	-5%	9%
CC(C)(C)n1nnnc1C(C1CC1)N1CCC(n2c(=O)[nH]c3ccccc32)CC1 (stereo not given)	·	?	·	·	6%	?
Cc1c(Cl)cccc1N1C(=O)NC(=O)/C(=C\c2cc(C)n(-c3cccc(C(=O)O)c3C)c2C)C1=O	·	12%	-14%	7%	27µM*	0%
COC(=O)C1=C(c2cc3ccccc3o2)C[C@@H]2CC[C@H]1N2C(=O)NCc1ccccc1	·	·	·	-29%	5%	?
CCCCC/C=C\C/C=C\CCCCCCCCCC(=O)NCCO	3%	·	·	-13%	·	·
COc1cc2c(cc1OC)-c1c(OC)c(OC)c(CO)c3c1C(C2)N(C)CC3 (stereo not given)	17%	-13%	·	·	·	4%
CC(C)NS(=O)(=O)c1ccc(OCC(=O)N2CCN(Cc3ccc4c(c3)OCO4)CC2)c(Cl)c1	2%	18µM*	-21%	-10%	-1%	16µM*
Cc1cc2ccccc2n1-c1ccc(C(=O)N2CCC(C(=O)NCc3ccc(Cl)cc3)CC2)s1	5%	3.7µM*	-21%	5%	·	4.1µM*
CN1C(=O)C(=Cc2ccc(Sc3ccccc3)o2)C(=O)N(C)C1=S	·	?	·	-15%	2.7µM*	?
CCCCC/C=C\C/C=C\C/C=C\C/C=C\CCCC(=O)NCC(=O)O	32µM*!	-3%[4.12 µM]	6.3µM*	40µM*!	·	2%[4.12 µM]
CC(=O)OC1=CC[C@H]2[C@@H]3CC[C@H]4C[C@H](OC(C)=O)[C@@H](OC(C)=O)C[C@]4(C)[C@H]3CC[C@]12C	·	12µM*	1%	11%	2%	15µM*

From PubChem BioAssay
